# Source: publication PMC11006913
# Positions count from the first letter of the chain named.
# Assays:
# Assay in all cases: PBM; 200 nM protein, PBS
# Settings in all cases: dsDNA, one strand shown
# HOXB4 [1] = target: HOXB4 (Homo sapiens, UniProt P17483 148-234)
# HOXA4 [2] = target: HOXA4 (Homo sapiens, UniProt Q00056 201-287, W262R)
# HOXA2 [3] = target: HOXA2 (Homo sapiens, UniProt O43364 129-215, R185T)
# HOXA4 [4] = target: HOXA4 (Homo sapiens, UniProt Q00056 201-287, R217L)
# HOXB4 [5] = target: HOXB4 (Homo sapiens, UniProt P17483 148-234, V174I)
# HOXB4 (Homo sapiens, UniProt P17483 148-234, V174I), sequence (P17483 148-234 V174I): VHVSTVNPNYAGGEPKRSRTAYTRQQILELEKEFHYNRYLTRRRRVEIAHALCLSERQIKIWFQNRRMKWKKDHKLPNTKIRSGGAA
# HOXA2 [6] = target: HOXA2 (Homo sapiens, UniProt O43364 129-215, R185K)
# HOXA2 (Homo sapiens, UniProt O43364 129-215, R185K), sequence (O43364 129-215 R185K): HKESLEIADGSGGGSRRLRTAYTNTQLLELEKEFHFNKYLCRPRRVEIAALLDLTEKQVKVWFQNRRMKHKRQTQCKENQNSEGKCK
# HOXA4 [7] = target: HOXA4 (Homo sapiens, UniProt Q00056 201-287)
# HOXA4 (Homo sapiens, UniProt Q00056 201-287), sequence (Q00056 201-287): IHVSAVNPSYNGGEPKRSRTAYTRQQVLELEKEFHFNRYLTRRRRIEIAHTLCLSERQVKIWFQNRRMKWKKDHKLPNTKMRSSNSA
# HOXA2 [8] = target: HOXA2 (Homo sapiens, UniProt O43364 129-215, Y150S)
# HOXA2 (Homo sapiens, UniProt O43364 129-215, Y150S), sequence (O43364 129-215 Y150S): as the sequence (O43364 129-215 R185K) above, with Y22S, K57R counted along it
# HOXA4 [9] = target: HOXA4 (Homo sapiens, UniProt Q00056 201-287, W262F)
# HOXA4 (Homo sapiens, UniProt Q00056 201-287, W262F), sequence (Q00056 201-287 W262F): as the sequence (Q00056 201-287) above, with W62F counted along it
# HOXA2 [10] = target: HOXA2 (Homo sapiens, UniProt O43364 129-215)
# HOXA2 (Homo sapiens, UniProt O43364 129-215), sequence (O43364 129-215): as the sequence (O43364 129-215 R185K) above, with K57R counted along it
# HOXA7 [11] = target: HOXA7 (Homo sapiens, UniProt P31268 116-202)
# HOXA7 (Homo sapiens, UniProt P31268 116-202), sequence (P31268 116-202): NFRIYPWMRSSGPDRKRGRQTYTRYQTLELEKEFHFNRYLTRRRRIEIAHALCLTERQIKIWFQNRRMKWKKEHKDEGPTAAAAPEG
# HOXB6 [12] = target: HOXB6 (Homo sapiens, UniProt P17509 132-218, K202E)
# HOXB6 (Homo sapiens, UniProt P17509 132-218, K202E), sequence (P17509 132-218 K202E): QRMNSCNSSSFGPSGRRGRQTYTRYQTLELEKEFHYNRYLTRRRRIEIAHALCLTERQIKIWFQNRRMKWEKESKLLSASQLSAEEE
# VAX1 [13] = target: VAX1 (Homo sapiens, UniProt Q5SQQ9 86-172)
# VAX1 (Homo sapiens, UniProt Q5SQQ9 86-172), sequence (Q5SQQ9 86-172): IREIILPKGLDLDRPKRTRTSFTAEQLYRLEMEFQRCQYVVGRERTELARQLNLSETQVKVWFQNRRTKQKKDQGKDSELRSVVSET
# VAX1 [14] = target: VAX1 (Homo sapiens, UniProt Q5SQQ9 86-172, T142I)
# VAX1 (Homo sapiens, UniProt Q5SQQ9 86-172, T142I), sequence (Q5SQQ9 86-172 T142I): as the sequence (Q5SQQ9 86-172) above, with T57I counted along it
# HOXA7 [15] = target: HOXA7 (Homo sapiens, UniProt P31268 116-202, W177C)
# HOXA7 (Homo sapiens, UniProt P31268 116-202, W177C), sequence (P31268 116-202 W177C): as the sequence (P31268 116-202) above, with W62C counted along it
# VAX1 [16] = target: VAX1 (Homo sapiens, UniProt Q5SQQ9 86-172, K157R)
# VAX1 (Homo sapiens, UniProt Q5SQQ9 86-172, K157R), sequence (Q5SQQ9 86-172 K157R): as the sequence (Q5SQQ9 86-172) above, with K72R counted along it
# HOXB6 [17] = target: HOXB6 (Homo sapiens, UniProt P17509 132-218)
# HOXB6 (Homo sapiens, UniProt P17509 132-218), sequence (P17509 132-218): as the sequence (P17509 132-218 K202E) above, with E71K counted along it
# PAX4 [18] = target: T1, PAX4 (Homo sapiens, UniProt O43316 9-242, R200K)
# T1 sequence: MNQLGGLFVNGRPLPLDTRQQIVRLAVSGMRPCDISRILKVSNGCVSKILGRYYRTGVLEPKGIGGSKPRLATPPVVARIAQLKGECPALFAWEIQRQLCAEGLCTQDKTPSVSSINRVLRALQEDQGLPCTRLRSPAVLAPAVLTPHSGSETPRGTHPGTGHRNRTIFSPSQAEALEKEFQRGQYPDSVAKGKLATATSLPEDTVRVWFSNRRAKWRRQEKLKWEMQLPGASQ
# PAX4 [19] = target: T2, PAX4 (Homo sapiens, UniProt O43316 9-242)
# T2 sequence: T1 sequence with K192R
# ALX1 [20] = target: ALX1 (Homo sapiens, UniProt Q15699 118-204, L144V)
# ALX1 (Homo sapiens, UniProt Q15699 118-204, L144V), sequence (Q15699 118-204 L144V): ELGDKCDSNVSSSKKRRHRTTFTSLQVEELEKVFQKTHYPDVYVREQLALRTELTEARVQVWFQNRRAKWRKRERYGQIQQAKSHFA
# PAX4 [21] = target: T3, PAX4 (Homo sapiens, UniProt O43316 9-242, R200Q)
# T3 sequence: T1 sequence with K192Q
# ALX1 [22] = target: ALX1 (Homo sapiens, UniProt Q15699 118-204, L144R)
# ALX1 (Homo sapiens, UniProt Q15699 118-204, L144R), sequence (Q15699 118-204 L144R): as the sequence (Q15699 118-204 L144V) above, with V27R counted along it
# PAX4 [23] = target: T4, PAX4 (Homo sapiens, UniProt O43316 9-242, F177V)
# T4 sequence: T1 sequence with F169V, K192R
# PAX4 [24] = target: T5, PAX4 (Homo sapiens, UniProt O43316 9-242, F177Y)
# T5 sequence: T1 sequence with F169Y, K192R
# PAX4 [25] = target: T6, PAX4 (Homo sapiens, UniProt O43316 9-242, R227W)
# T6 sequence: T1 sequence with K192R, R219W
# ALX1 [26] = target: ALX1 (Homo sapiens, UniProt Q15699 118-204)
# ALX1 (Homo sapiens, UniProt Q15699 118-204), sequence (Q15699 118-204): as the sequence (Q15699 118-204 L144V) above, with V27L counted along it
# HOXB4 (Homo sapiens, UniProt P17483 148-234), sequence (P17483 148-234): as the sequence (P17483 148-234 V174I) above, with I27V counted along it
# HOXA2 (Homo sapiens, UniProt O43364 129-215, R185T), sequence (O43364 129-215 R185T): as the sequence (O43364 129-215 R185K) above, with K57T counted along it
# HOXA4 (Homo sapiens, UniProt Q00056 201-287, R217L), sequence (Q00056 201-287 R217L): as the sequence (Q00056 201-287) above, with R17L counted along it
# HOXA4 (Homo sapiens, UniProt Q00056 201-287, W262R), sequence (Q00056 201-287 W262R): as the sequence (Q00056 201-287) above, with W62R counted along it
sequence,measurement,setting,value
CATAATGA,binding signal,HOXB4 [1],"13 upbm affinity estimate (log intensity, higher = more binding, comparable within an allelic series)"
same,binding signal,HOXA4 [2],"10.6 upbm affinity estimate (log intensity, higher = more binding, comparable within an allelic series)"
same,binding signal,HOXA2 [3],"12 upbm affinity estimate (log intensity, higher = more binding, comparable within an allelic series)"
same,binding signal,HOXA4 [4],"11.9 upbm affinity estimate (log intensity, higher = more binding, comparable within an allelic series)"
same,binding signal,HOXB4 [5],"13.5 upbm affinity estimate (log intensity, higher = more binding, comparable within an allelic series)"
same,binding signal,HOXA2 [6],"13.1 upbm affinity estimate (log intensity, higher = more binding, comparable within an allelic series)"
same,binding signal,HOXA4 [7],"13.6 upbm affinity estimate (log intensity, higher = more binding, comparable within an allelic series)"
same,binding signal,HOXA2 [8],"11 upbm affinity estimate (log intensity, higher = more binding, comparable within an allelic series)"
same,binding signal,HOXA4 [9],"11.3 upbm affinity estimate (log intensity, higher = more binding, comparable within an allelic series)"
same,binding signal,HOXA2 [10],"12.1 upbm affinity estimate (log intensity, higher = more binding, comparable within an allelic series)"
ATAATGAC,binding signal,HOXB4 [1],"12.9 upbm affinity estimate (log intensity, higher = more binding, comparable within an allelic series)"
same,binding signal,HOXA4 [2],"10.4 upbm affinity estimate (log intensity, higher = more binding, comparable within an allelic series)"
same,binding signal,HOXA7 [11],"11.2 upbm affinity estimate (log intensity, higher = more binding, comparable within an allelic series)"
same,binding signal,HOXB6 [12],"9.89 upbm affinity estimate (log intensity, higher = more binding, comparable within an allelic series)"
same,binding signal,HOXA2 [3],"12.4 upbm affinity estimate (log intensity, higher = more binding, comparable within an allelic series)"
same,binding signal,HOXA4 [4],"12.1 upbm affinity estimate (log intensity, higher = more binding, comparable within an allelic series)"
same,binding signal,HOXB4 [5],"13.6 upbm affinity estimate (log intensity, higher = more binding, comparable within an allelic series)"
same,binding signal,HOXA2 [6],"13.2 upbm affinity estimate (log intensity, higher = more binding, comparable within an allelic series)"
same,binding signal,HOXA4 [7],"13.7 upbm affinity estimate (log intensity, higher = more binding, comparable within an allelic series)"
same,binding signal,VAX1 [13],"12.6 upbm affinity estimate (log intensity, higher = more binding, comparable within an allelic series)"
same,binding signal,VAX1 [14],"12.5 upbm affinity estimate (log intensity, higher = more binding, comparable within an allelic series)"
same,binding signal,HOXA2 [8],"10.8 upbm affinity estimate (log intensity, higher = more binding, comparable within an allelic series)"
same,binding signal,HOXA7 [15],"8.74 upbm affinity estimate (log intensity, higher = more binding, comparable within an allelic series)"
same,binding signal,HOXA4 [9],"11.4 upbm affinity estimate (log intensity, higher = more binding, comparable within an allelic series)"
same,binding signal,HOXA2 [10],"12.4 upbm affinity estimate (log intensity, higher = more binding, comparable within an allelic series)"
same,binding signal,VAX1 [16],"12.3 upbm affinity estimate (log intensity, higher = more binding, comparable within an allelic series)"
same,binding signal,HOXB6 [17],"11.7 upbm affinity estimate (log intensity, higher = more binding, comparable within an allelic series)"
GTGGGGGA,binding signal,HOXB4 [1],"7.95 upbm affinity estimate (log intensity, higher = more binding, comparable within an allelic series)"
same,binding signal,HOXA7 [11],"8.47 upbm affinity estimate (log intensity, higher = more binding, comparable within an allelic series)"
same,binding signal,PAX4 [18],"9.34 upbm affinity estimate (log intensity, higher = more binding, comparable within an allelic series)"
same,binding signal,PAX4 [19],"9.25 upbm affinity estimate (log intensity, higher = more binding, comparable within an allelic series)"
same,binding signal,HOXB6 [12],"9.05 upbm affinity estimate (log intensity, higher = more binding, comparable within an allelic series)"
same,binding signal,HOXB4 [5],"7.59 upbm affinity estimate (log intensity, higher = more binding, comparable within an allelic series)"
same,binding signal,ALX1 [20],"6.51 upbm affinity estimate (log intensity, higher = more binding, comparable within an allelic series)"
same,binding signal,PAX4 [21],"9.37 upbm affinity estimate (log intensity, higher = more binding, comparable within an allelic series)"
same,binding signal,ALX1 [22],"6.24 upbm affinity estimate (log intensity, higher = more binding, comparable within an allelic series)"
same,binding signal,PAX4 [23],"9.35 upbm affinity estimate (log intensity, higher = more binding, comparable within an allelic series)"
same,binding signal,PAX4 [24],"9.43 upbm affinity estimate (log intensity, higher = more binding, comparable within an allelic series)"
same,binding signal,PAX4 [25],"9.48 upbm affinity estimate (log intensity, higher = more binding, comparable within an allelic series)"
same,binding signal,HOXA7 [15],"8.55 upbm affinity estimate (log intensity, higher = more binding, comparable within an allelic series)"
same,binding signal,ALX1 [26],"6.29 upbm affinity estimate (log intensity, higher = more binding, comparable within an allelic series)"
same,binding signal,HOXB6 [17],"9.14 upbm affinity estimate (log intensity, higher = more binding, comparable within an allelic series)"
AAACGAGT,binding signal,HOXB4 [1],"9.6 upbm affinity estimate (log intensity, higher = more binding, comparable within an allelic series)"
same,binding signal,HOXB4 [5],"9.41 upbm affinity estimate (log intensity, higher = more binding, comparable within an allelic series)"
ACACGAGC,binding signal,HOXB4 [1],"7.84 upbm affinity estimate (log intensity, higher = more binding, comparable within an allelic series)"
same,binding signal,HOXB4 [5],"7.68 upbm affinity estimate (log intensity, higher = more binding, comparable within an allelic series)"
AGACCAGC,binding signal,HOXB4 [1],"7.43 upbm affinity estimate (log intensity, higher = more binding, comparable within an allelic series)"
same,binding signal,PAX4 [18],"9.14 upbm affinity estimate (log intensity, higher = more binding, comparable within an allelic series)"
same,binding signal,PAX4 [19],"9.21 upbm affinity estimate (log intensity, higher = more binding, comparable within an allelic series)"
same,binding signal,HOXB4 [5],"7.5 upbm affinity estimate (log intensity, higher = more binding, comparable within an allelic series)"
same,binding signal,PAX4 [21],"9.31 upbm affinity estimate (log intensity, higher = more binding, comparable within an allelic series)"
same,binding signal,PAX4 [23],"9.23 upbm affinity estimate (log intensity, higher = more binding, comparable within an allelic series)"
same,binding signal,PAX4 [24],"9.22 upbm affinity estimate (log intensity, higher = more binding, comparable within an allelic series)"
same,binding signal,PAX4 [25],"9.29 upbm affinity estimate (log intensity, higher = more binding, comparable within an allelic series)"
